# Measurements published in the supplement of paper PMC4022240.
# ± gives the standard deviation.
# T1: HaloTag-ATRX ADD domain (163-292)
# T1 chain: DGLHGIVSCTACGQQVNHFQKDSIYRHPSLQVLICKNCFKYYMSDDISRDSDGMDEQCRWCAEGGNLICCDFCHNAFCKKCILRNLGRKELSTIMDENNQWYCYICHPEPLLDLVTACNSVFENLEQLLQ
# Legend:
# Assay in all cases: peptide microarray binding signal (635 nm), min-max normalized on array (fraction of array maximum); higher = stronger binding
# [1] = target: T1, HaloTag-ATRX ADD domain (163-292)
# Method in brief: (§1)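 An Axon GenePix 4000B scanned the arrays at 635 nm for signal and at 532 nm to catch misprints. Those arrays held histone 13-mer peptide–cellulose conjugates printed in triplicate on nitrocellulose with a Cy3 tracer, blocked overnight at 4°C and probed for 1 h at 4°C with biotin-labelled HaloTag reader fusions (10 nM to 1 μM) plus streptavidin-Alexa Fluor 647 or with rabbit histone antibodies (1:10,000 to 1:2,000) plus anti-rabbit Alexa 647. Each binding signal is a triplicate-spot mean intensity, scaled min-max within its library.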
# [2] = target: HaloTag-ING2 PHD (mouse Ing2 200-280)
# Method in brief: as §1
# [3] = target: anti-H3K4me3 antibody ab8580
# Method in brief: as §1
# [4] = target: anti-H3K9me3 antibody ab8898
# Method in brief: as §1
# [5] = peptide region: Unmod H2A variant, binder concentration: 50 nM
# [6] = peptide region: Unmod H2A variant, binder concentration: 500 nM
# [7] = peptide region: Unmod H2A variant, binder concentration: 10 nM
# [8] = peptide region: Unmod H2A variant, binder concentration: 100 nM
# [9] = peptide region: Unmod H2A variant, binder concentration: 1:2,000 dilution
# [10] = peptide region: Unmod H2A variant, binder concentration: 1:10,000 dilution
# [11] = peptide region: Unmod H1 variant, binder concentration: 500 nM
# [12] = peptide region: Unmod H1 variant, binder concentration: 100 nM
# [13] = peptide region: Unmod H1 variant, binder concentration: 1:2,000 dilution
# [14] = peptide region: Unmod H1 variant, binder concentration: 50 nM
# [15] = peptide region: Unmod H1 variant, binder concentration: 10 nM
# [16] = peptide region: Unmod H1 variant, binder concentration: 1:10,000 dilution
binder,measurement,setting,value
RAKAKSRSSRAGL [Unmod H2A variant R A K A K S R S S R A G L],peptide microarray binding signal,[1]; [5],0.00771 ± 0.00081
same,peptide microarray binding signal,[1]; [6],0.0133 ± 0.001
same,peptide microarray binding signal,[2]; [7],0.00615 ± 0.00015
same,peptide microarray binding signal,[2]; [8],0.0141 ± 0.0012
same,peptide microarray binding signal,[3]; [9],0.000868 ± 0.00013
same,peptide microarray binding signal,[3]; [10],0.0012 ± 1.2e-05
same,peptide microarray binding signal,[4]; [9],0.0004379 ± 4.2e-06
same,peptide microarray binding signal,[4]; [10],0.00098 ± 1.7e-05
QGGKARAKSKSRS [Unmod H2A variant Q G G K A R A K S K S R S],peptide microarray binding signal,[1]; [5],0.0112 ± 0.00043
same,peptide microarray binding signal,[1]; [6],0.0328 ± 0.0016
same,peptide microarray binding signal,[2]; [7],0.00824 ± 9.4e-05
same,peptide microarray binding signal,[2]; [8],0.0201 ± 0.0027
same,peptide microarray binding signal,[3]; [9],0.00194 ± 0.00036
same,peptide microarray binding signal,[3]; [10],0.00143 ± 2.4e-05
same,peptide microarray binding signal,[4]; [9],0.000574 ± 1.1e-05
same,peptide microarray binding signal,[4]; [10],0.000807 ± 1.5e-05
KAAAASKKKPAGP [Unmod H1 variant K A A A A S K K K P A G P],peptide microarray binding signal,[1]; [11],0.0113 ± 0.0013
same,peptide microarray binding signal,[2]; [12],0.003402 ± 3e-05
same,peptide microarray binding signal,[3]; [13],0.000321 ± 3.3e-06
same,peptide microarray binding signal,[4]; [13],0.000181 ± 3.4e-06
KKAPKSPAKAKAV [Unmod H1 variant K K A P K S P A K A K A V],peptide microarray binding signal,[1]; [14],0.00658 ± 0.0021
same,peptide microarray binding signal,[1]; [11],0.00976 ± 0.00041
same,peptide microarray binding signal,[2]; [15],0.00412 ± 0.0002
same,peptide microarray binding signal,[2]; [12],0.00978 ± 0.00048
same,peptide microarray binding signal,[3]; [13],0.000793 ± 4.5e-05
same,peptide microarray binding signal,[3]; [16],0.00154 ± 3.9e-05
same,peptide microarray binding signal,[4]; [13],0.000347 ± 9.2e-06
same,peptide microarray binding signal,[4]; [16],0.00115 ± 2e-05
KAKSSAKRAGKKK [Unmod H1 variant K A K S S A K R A G K K K],peptide microarray binding signal,[1]; [11],0.016 ± 0.0011
same,peptide microarray binding signal,[2]; [12],0.00369 ± 5.6e-05
same,peptide microarray binding signal,[3]; [13],0.00034 ± 6.1e-06
same,peptide microarray binding signal,[4]; [13],0.000227
QGGKARAKAKSRS [Unmod H2A variant Q G G K A R A K A K S R S],peptide microarray binding signal,[1]; [5],0.0073 ± 0.00042
same,peptide microarray binding signal,[1]; [6],0.0168 ± 0.0004
same,peptide microarray binding signal,[2]; [7],0.002507 ± 1.4e-05
same,peptide microarray binding signal,[2]; [8],0.00758 ± 0.0021
same,peptide microarray binding signal,[3]; [9],0.00164 ± 0.00013
same,peptide microarray binding signal,[3]; [10],0.001027 ± 1e-05
same,peptide microarray binding signal,[4]; [9],0.000302 ± 3.1e-06
same,peptide microarray binding signal,[4]; [10],0.000404 ± 4.4e-06
AKAVKPKAAKPKT [Unmod H1 variant A K A V K P K A A K P K T],peptide microarray binding signal,[1]; [14],0.0116 ± 0.00013
same,peptide microarray binding signal,[1]; [11],0.00791 ± 0.00033
same,peptide microarray binding signal,[2]; [15],0.00304 ± 8.9e-05
same,peptide microarray binding signal,[2]; [12],0.00765 ± 0.00045
same,peptide microarray binding signal,[3]; [13],0.000774 ± 2.8e-05
same,peptide microarray binding signal,[3]; [16],0.00137 ± 1.3e-05
same,peptide microarray binding signal,[4]; [13],0.000453 ± 1.3e-05
same,peptide microarray binding signal,[4]; [16],0.000865 ± 9e-06
KGNYSERVGAGAP [Unmod H2A variant K G N Y S E R V G A G A P],peptide microarray binding signal,[1]; [5],0.019 ± 0.0052
same,peptide microarray binding signal,[1]; [6],0.0303 ± 0.012
same,peptide microarray binding signal,[2]; [7],0.00692 ± 0.0004
same,peptide microarray binding signal,[2]; [8],0.0104 ± 0.0025
same,peptide microarray binding signal,[3]; [9],0.00799 ± 0.00061
same,peptide microarray binding signal,[3]; [10],0.00223 ± 0.00022
same,peptide microarray binding signal,[4]; [9],0.00116 ± 9.9e-05
same,peptide microarray binding signal,[4]; [10],0.00115 ± 5.3e-05
AGLQFPVGRIHRL [Unmod H2A variant A G L Q F P V G R I H R L],peptide microarray binding signal,[1]; [5],0.0361 ± 0.0039
same,peptide microarray binding signal,[1]; [6],0.0377 ± 0.0043
same,peptide microarray binding signal,[2]; [7],0.0334 ± 0.0037
same,peptide microarray binding signal,[2]; [8],0.0514 ± 0.0061
same,peptide microarray binding signal,[3]; [9],0.00361 ± 0.0021
same,peptide microarray binding signal,[3]; [10],0.00628 ± 0.00018
same,peptide microarray binding signal,[4]; [9],0.00281 ± 0.00024
same,peptide microarray binding signal,[4]; [10],0.00686 ± 0.00042
KPKTAKPKAAKPK [Unmod H1 variant K P K T A K P K A A K P K],peptide microarray binding signal,[1]; [14],0.0113 ± 0.0004
same,peptide microarray binding signal,[1]; [11],0.00857 ± 0.00027
same,peptide microarray binding signal,[2]; [15],0.00292 ± 8.4e-05
same,peptide microarray binding signal,[2]; [12],0.00914 ± 0.00042
same,peptide microarray binding signal,[3]; [13],0.000736
same,peptide microarray binding signal,[3]; [16],0.00143 ± 2.4e-05
same,peptide microarray binding signal,[4]; [13],0.000529 ± 1.8e-05
same,peptide microarray binding signal,[4]; [16],0.0011 ± 1.1e-05
